PubChem BioAssay AID1851 (National Center for Advancing Translational Sciences (NCATS), 2009)
Where “and” joins values, the source holds several entries; their conditions need not be identical. Identical values can stand only once. Among all 16,000 compounds or so, about 2,600 (16%) were called active. Roughly 20% stayed inconclusive and do not appear here. Calls come from the whole dose curve; as a rule, active = well fitted curve in the direction sought with a large enough effect; inconclusive = small, poorly fitted or top-dose-only effect, or effect the other way; inactive = no such curve, though single readings can be large or run the other way. The list is a sample of the results. Some compounds were tested as several samples or in several runs, with calls that do not always agree.

Target: Cytochrome P450 2D6 (Homo sapiens) (UniProt P10635)
Sequence (P10635 whole entry, looked up): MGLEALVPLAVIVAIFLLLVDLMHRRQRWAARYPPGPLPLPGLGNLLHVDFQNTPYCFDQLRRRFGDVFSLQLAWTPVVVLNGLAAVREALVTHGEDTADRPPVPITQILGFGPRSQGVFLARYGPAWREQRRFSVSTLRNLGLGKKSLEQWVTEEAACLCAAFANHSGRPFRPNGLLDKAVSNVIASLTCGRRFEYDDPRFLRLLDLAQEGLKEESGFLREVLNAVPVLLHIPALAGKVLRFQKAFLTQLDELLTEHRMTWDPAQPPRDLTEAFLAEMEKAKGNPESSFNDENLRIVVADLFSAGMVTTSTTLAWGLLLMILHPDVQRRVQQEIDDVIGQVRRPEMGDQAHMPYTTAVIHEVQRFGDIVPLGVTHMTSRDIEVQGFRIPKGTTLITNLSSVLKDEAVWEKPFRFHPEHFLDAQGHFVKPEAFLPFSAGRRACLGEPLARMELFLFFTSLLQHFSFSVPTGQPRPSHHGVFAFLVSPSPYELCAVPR
Assay: Cytochrome panel assay with activity outcomes
Conditions: recombinant CYP, pro-luciferin dealkylation, luminescence, p450-cyp2d6; series mostly up to 57.1 µM
% is set by controls: 0 for no effect and ±100 for the full control effect.

activity, negative = inhibition, inactive:
O=C1C2=CC[C@@H]3C(=O)N(c4ccc(F)cc4F)C(=O)[C@H]3[C@H]2[C@H](O)[C@H]2O[C@H]12 6.42% [at 11.4 µM]
CNc1ncnc2c1ncn2[C@@H]1O[C@H](CO)[C@@H](O)[C@@H]1O 4.56% [at 25.6 µM]
O=c1cc(CF)[nH]c(=S)[nH]1 11.9% [at 11.4 µM]
Nc1cccc(OCc2nc(N)nc(N)c2-c2ccc(Cl)cc2)c1 -14.7% [at 11.4 µM]
Cn1c(=O)c2c(nc(NCCNc3nc4c(c(=O)n(C)c(=O)n4C)n3C)n2C)n(C)c1=O 14.2% [at 11.4 µM]
COc1cc(C)cc(OC)c1/C=C\C(=O)O 2.34% [at 11.4 µM]
O=C(O)c1ccc(NS(=O)(=O)Cc2ccccc2)cc1 0.0348% [at 11.4 µM]

AC50, inactive:
CCOC(=O)C(C(=O)NCc1ccc(C)cc1)c1ncc(C(F)(F)F)cc1Cl (stereo not drawn)
COc1ccc(C(C(=O)NC2CCCCC2)N(C(=O)Cc2c[nH]c3ccccc23)c2ccc(NC(C)=O)cc2)cc1OC (stereo not drawn)
COc1cccc(-c2cc(C(=O)N/N=C/c3ccc(OC)c(COC(C)=O)c3)c3ccccc3n2)c1
O=S(=O)(/N=C(/Nc1ccccn1)c1ccccc1)c1ccccc1
c1ccc(-c2nnc(SCCC3OCCCO3)o2)cc1
CC1(C)Cc2c(sc3nc(-c4ccccc4)n(N)c(=O)c23)CO1
O=C1Nc2ccccc2Nc2ncccc21
CCCn1nnc(NC(=O)c2ccc(-c3cccc(Cl)c3)o2)n1
CCOc1cc(/C=C2/C(=O)N(c3ccccc3)N=C2C)ccc1OC(=O)c1ccco1
CCOC(=O)c1sc(NS(=O)(=O)c2ccccc2)nc1C
CC(=O)N1CCC[C@@]2(CCN(c3ccncc3)C2)C1
COC(=O)c1scc(C)c1NC(=O)Cc1ccccc1
CCOc1ccc(NC(=O)CN2CCN(S(=O)(=O)c3ccc(Cl)cc3)CC2)cc1
CC(=O)OCC(=O)[C@@]1(O)CC[C@@H]2[C@H]3CCC4=CC(=O)C=C[C@]4(C)[C@]3(F)[C@@H](O)C[C@@]21C
Cc1ccc(NC2c3ncccc3C(=O)N2Cc2ccc(F)cc2)cc1 (stereo not drawn)
COc1cccc(OCCCOc2ccccc2C(C)C)c1
Cc1sc(=NC(=O)c2ccco2)n(C)c1-c1ccc(F)cc1
COc1ccc2cc(CCNC(=O)C3CC3)c(=O)[nH]c2c1
Cc1noc(C)c1-c1cc(N2CCN(C)CC2)ncn1
CCCn1c(=O)c2c(ncn2C)n(CCC)c1=O
CCN(CC)c1ccc(NC(=O)c2cccnc2)c(C)c1
COc1ccc(-n2c(=O)c(-c3cccs3)nc3cnc(N4CCNCC4)nc32)cc1
O=C(Nc1ccccc1)N1CC2(CCN(C(=O)c3cc(C(F)(F)F)cc(C(F)(F)F)c3)CC2)C1
Cc1cc(=O)[nH]c(-n2[nH]c3c(c2=O)CCCC3)n1
CCOC(=O)c1[nH]c(C)c(/C(O)=C2\C(=O)C(=O)N(CCN3CCOCC3)C2c2cccs2)c1C (stereo not drawn)
CCCn1nnnc1-c1cccc(Cl)c1
Cc1ccc(/C=N\NC(=O)c2cc(OCC(F)(F)F)ccc2OCC(F)(F)F)cc1
Cc1ccc(Sc2nc(-c3ccccc3)ccc2C#N)cc1
C/C(=N/NC(=O)Cc1cccn1C)c1ccccc1
O=C1/C(=C\c2ccc(Br)o2)SC(=Nc2ccccc2)N1c1ccccc1
CN(C)S(=O)(=O)c1ccc(NC(=O)COC(=O)c2ccccn2)cc1
Cc1ccc(/C=C2\OC(=O)c3ccccc32)cc1

AC50, inactive and 15.8 nM (active):
CC(C)COC[C@H](CN(Cc1ccccc1)c1ccccc1)N1CCCC1

AC50, active:
CC(=O)NCCNc1nc(-c2ccccc2Cl)nc2ccccc12 12.6 µM
C[C@@H](CN1c2ccccc2Sc2ccccc21)N(C)C 2 µM and 316 nM
COc1ccccc1-c1cncnc1N1CCN(C)CC1 25.1 µM
c1ccc2nc(-c3ccncc3)ccc2c1 15.8 µM
C/C(=N/Nc1ccc2ccccc2n1)c1ccccc1O 0.794 µM
Cc1nn(S(=O)(=O)c2cccs2)c(C)c1Sc1ccc([N+](=O)[O-])cc1 2.24 µM
NCCCCCc1nnc(SCc2ccccc2Cl)o1 11.2 µM
NC(N)=Nc1nc(CCN2C(=O)c3ccccc3C2=O)cs1 15.8 µM
